Compound activity: PubChem BioAssay, The Scripps Research Institute Molecular Screening Center
This is a sample that favours compounds with a hit; in the whole collection about 2.2% have one here.
HTR5A inv ag – HTR5A inverse agonists in luminescence cell assay, primary screen, counter-screen for OPRM1-OPRD1 heterodimer inverse agonist project, full-deck HTS; 5-hydroxytryptamine receptor 5A (Homo sapiens), P47898; HTR5A cell line, inverse agonism; inhibition, % at 9.3 µM; 340,000 tested, 0.083% active; AID 504634, 2011; in the data active = inhibition mostly above about 23%, no sharp cut-off; inactive = mostly below about 18%;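 note: 0% = cells with DMSO and 100% = no-cell wells with DMSO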
sPLA2-III inh – human group III sPLA2 inhibitors, primary screen, biochemical, QFRET, BODIPY PC-A2 liposome substrate | 370,000 tested, 0.56% active | QFRET BODIPY PC-A2 liposome hydrolysis, fluorescence | AID 743126, 2013 | inhibition, % at 12.2 µM;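 active = inhibition above mean plus 3 SD of compounds lying within the high and low control bounds, cut at about 19% in these data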;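 note: 0% = median of test compound wells and 100% = no enzyme DMSO wells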
OPRM1-OPRD1 ag – agonists of OPRM1-OPRD1 heterodimerization, primary screen, cell-based, luminescence. cells. activation, % at 9.3 µM. 340,000 tested, 0.3% active;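 note: 0% = vehicle-treated cells and 100% = reference agonist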
OPRM1-OPRD1 inv – inverse agonists of MOR-DOR heterodimerization, primary screen, cell-based, luminescence; 340,000 tested, 0.21% active; inhibition, % at 9.3 µM; Mu-type opioid receptor (Homo sapiens) + Delta-type opioid receptor (Homo sapiens), …; cell-based MOR-DOR heterodimer luminescence, inverse agonism; in the data active = inhibition above about 22%, passing the limit was not always enough;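 note: 0% = cells with DMSO and 100% = wells without cells with DMSO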
HTR5A ag ctr – HTR5A agonists in luminescence cell assay, primary screen, counter-screen for OPRM1-OPRD1 heterodimer agonist project, full-deck HTS. activation, % at 9.3 µM. cell-based. 340,000 tested, 0.61% active. 5-hydroxytryptamine receptor 5A (Homo sapiens), P47898; in the data active = activation mostly above about 9.5%, no sharp cut-off; inactive = mostly below about 7.6%;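 note: 0% = cells with vehicle only and 100% = reference agonist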
m5-HT2A agonist – mouse Htr2a agonists via beta-arrestin recruitment, primary screen, cell-based, luminescence. AID 624169, 2012. 5-hydroxytryptamine receptor 2A (Mus musculus), P35363. CHO-K1 mHTR2A beta-arrestin complementation; percent of 30 µM serotonin response. 360,000 tested, 0.66% active. activation, % at 7.6 µM;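 active = activation above a run cutoff, the mean activation of all tested compounds plus 3 SD, cut at about 14% in these data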;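 note: 0% = plate median of compound wells and 100% = 30 µM serotonin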
Target sequence (P35363 whole entry, looked up): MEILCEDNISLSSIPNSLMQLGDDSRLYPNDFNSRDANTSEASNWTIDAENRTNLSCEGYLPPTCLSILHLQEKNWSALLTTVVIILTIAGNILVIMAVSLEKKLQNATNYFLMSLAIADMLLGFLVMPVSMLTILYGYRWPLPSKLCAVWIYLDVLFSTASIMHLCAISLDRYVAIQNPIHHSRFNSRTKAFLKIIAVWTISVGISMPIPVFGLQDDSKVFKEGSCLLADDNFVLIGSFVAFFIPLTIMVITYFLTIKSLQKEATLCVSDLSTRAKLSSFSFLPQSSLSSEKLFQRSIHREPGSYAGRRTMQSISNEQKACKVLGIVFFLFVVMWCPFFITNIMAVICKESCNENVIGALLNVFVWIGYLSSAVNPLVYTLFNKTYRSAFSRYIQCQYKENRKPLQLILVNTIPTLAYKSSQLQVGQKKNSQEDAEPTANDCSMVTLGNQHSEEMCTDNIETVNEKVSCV
OPRM1-D1 ag cf – agonists of MOR-DOR heterodimerization, confirmation, cell-based, luminescence; shares compounds with OPRM1-OPRD1 ag; cells, luminescence complementation; activation, % at 9.3 µM; 830 tested, 45% active;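 note: 0% = vehicle-treated cells and 100% = reference agonist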
HTR5A ag counter – HTR5A agonists in cells, counter-screen for OPRM1-OPRD1 heterodimer agonist project, cell-based, luminescence; shares compounds with OPRM1-OPRD1 ag; HTR5A agonist counterscreen; activation, % at 9.3 µM; AID 504905, 2011; 830 tested, 8% active; in the data active = activation above about 17%;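 note: 0% = vehicle-treated cells and 100% = reference agonist response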
Numbers without * were called inactive; i = inactive; . = no result given. Cut-off read from the data, not from the text of the source, unless noted: active = activation above about 18%; inactive = the rest.

SMILES	HTR5A inv ag	sPLA2-III inh	OPRM1-OPRD1 ag	OPRM1-OPRD1 inv	HTR5A ag ctr	m5-HT2A agonist	OPRM1-D1 ag cf	HTR5A ag counter
COc1ccc(CN2CCc3c([nH]c4ccccc34)C2)c(OC)c1C	12.2	2.5	69.5*	-343.7	-3.3	-4.0	38.2*	0.8
CC(=O)Nc1nc2ncccn2c1-c1ccc(C)cc1	.	5.2	.	.	.	.	.	.
CN(C)C(=O)c1cn(-c2ccccc2)nc1-c1cc2ccccc2o1	5.7	-2.6	-4.3	20.1	3.9	-0.7	.	.
C/C(=N\NS(=O)(=O)c1ccc(Br)cc1)c1ccc2c(c1)OCO2	0.7	5.8	1.1	-3.5	7.4	-2.8	.	.
Cc1oc2c(C)c(O)ccc2c(=O)c1-c1cnn(-c2ccccc2)c1	-30.8	-34.6	18.5*	-80.4	11.2	4.7	17.0	-1.0
Cc1cc(NC(=O)CN2CCc3ccccc3C2)nc2c1c(=O)oc1ccccc12	8.0	2.9	517.6*	i	-3.1	-1.3	-4.0	5.0
CCOc1ccc(CCNC(=O)c2ccc(Oc3ccccc3)cc2)cc1OCC	.	1.2	.	.	.	.	.	.
CCN1CCN(Cc2ccc(NC(=O)c3cc(NC(=O)c4cc(C)on4)cc(OC)c3)cc2C(F)(F)F)CC1	-1.9	-21.6	1.9	-8.8	0.5	-4.7	.	.
CN(C)C(CNC(=O)c1ccc(Br)cc1)c1ccco1 (stereo unspecified)	-5.8	0.5	43.2*	-206.3	1.6	-12.9	36.6*	-2.3
COc1ccc2c(=O)c(-c3cnn(-c4ccccc4)c3)c(C)oc2c1	-15.9	-1.7	1.3	-7.9	3.3	-0.5	.	.
COc1cc(OC)cc(-c2csc(N3CCC(C(N)=O)CC3)n2)c1	.	-0.3	.	.	.	.	.	.
Cc1ccc2nc(Cl)c3nnnn3c2c1	0.5	.	-7.0	38.2*	-0.2	-0.2	.	.
COc1ccccc1NC(=O)OC1CC2CC1[C@H]1CCCCN1[C@H]2Cc1ccccc1 (stereo partly specified)	.	5.5	.	.	.	.	.	.
Nn1c(-c2ccccc2Cl)nnc1-c1ccccc1Cl	-9.9	7.5	18.1*	-98.5	2.8	-1.1	0.4	4.5
O=C(OC1C2CCC1C1CN(CCc3ccccc3)CC12)c1ccccc1 (stereo unspecified)	-8.8	-33.2	18.1*	-108.6	3.3	-7.3	59.9*	1.8
Clc1ccc(C2[C@H]3CN(Cc4cccnc4)[C@H](c4ccccc4)C34CC2(c2cccnc2)C4)cn1 (stereo partly specified)	-12.8	-2.9	53.9*	-311.3	-4.7	-4.7	9.1	7.9
C/C(=N\NC(=O)CSCc1ccc([N+](=O)[O-])cc1)c1ccccc1	0.9	0.5	-1.1	5.5	3.8	-4.0	.	.
COc1ccc(C(CNC(=O)c2cc(SC)ccc2Cl)N(C)C)cc1 (stereo unspecified)	-17.9	-3.0	104.5*	i	6.0	-0.8	3.5	1.2
CCOc1cc(C(=O)CSc2nnc(CNc3ccc(Cl)cc3)o2)ccc1NC(=O)CC	-53.0	-30.9	65.2*	-370.4	29.7*	1.3	77.2*	24.6*
Cn1c(-c2c(N)n(C3CCCC3)c3nc4ccccc4nc23)nc2ccccc21	8.8	1.7	6.8	-39.8	-3.4	-1.0	.	.
CCN(CC)c1ccc(/C=C2\C(=O)c3ccc(C(=O)O)cc3C2=O)cc1	14.8	-1.2	21.1*	-106.7	-7.8	-1.3	10.4	-6.0
Cc1cc(/C=C2\SC(=S)N(C)C2=O)c(C)n1-c1ccc(O)cc1	0.3	-4.5	51.9*	-270.8	6.7	0.2	33.1*	-1.5
CCCCNC[C@@]12CO[C@H](c3ccc(Cl)cc3)N1[C@@H](c1ccc(Cl)cc1)SC2	.	-3.0	.	.	.	.	.	.
CCS(=O)(=O)Nc1cccc(-c2nc3cccnc3s2)c1	-6.9	6.5	1.1	-6.0	2.2	-0.6	.	.
COC(=O)C1=C(C)N(Cc2ccc(C(F)(F)F)cc2)C(=NCc2ccc(C(F)(F)F)cc2)NC1c1cccc(F)c1 (stereo unspecified)	.	0.1	.	.	.	.	.	.
SMILES	HTR5A inv ag	sPLA2-III inh	OPRM1-OPRD1 ag	OPRM1-OPRD1 inv	HTR5A ag ctr	m5-HT2A agonist	OPRM1-D1 ag cf	HTR5A ag counter
CCCC(=O)N1CCC[C@]2(CC[C@H](CCC#N)O2)C1	.	8.7	.	.	.	.	.	.
COc1ccc(S(=O)(=O)/N=C2\C=C(Nc3ccc(O)cc3)C(=O)c3ccccc32)cc1	-0.3	-38.9	21.3*	-119.0	0.1	-13.1	7.2	0.7
COCCCn1c(N)c(-c2nc3ccccc3n2C)c2nc3ccccc3nc21	5.2	-12.2	117.2*	i	-1.6	0.5	142.5*	-1.2
O=C1N2Cc3ccccc3C2CS(=O)(=O)N1C1CCCC1 (stereo unspecified)	.	18.3	.	.	.	.	.	.
O=C(CSc1nc2ccccc2nc1N1CCCCC1)N1CCN(S(=O)(=O)c2cc(Cl)ccc2Cl)CC1	.	-0.5	.	.	.	.	.	.
Cc1cccc(-c2cccc3c4c([nH]c23)[C@@H]2C[C@H](N(C)C(=O)Nc3ccccc3)[C@H]([C@H](C)O)CN2CC4)c1	.	-1.2	.	.	.	.	.	.
CCCOC(=O)c1cccc(Nc2nc(-c3cccnc3)nc3ccccc23)c1	-78.6	0.5	4.8	-22.2	14.1*	0.2	.	.
CCOc1ccc(CCNC(=O)c2cc3ccsc3n2C)cc1OCC	.	4.3	.	.	.	.	.	.
COc1cc(CNc2ccc(O)cc2)cc(Br)c1OCc1ccccc1F	-7.7	.	27.5*	-144.7	2.2	0.0	1.0	-0.2
Cc1cc(N(CN2CCCC2=O)C(=O)c2ccc(F)cc2)no1	-0.3	3.6	-3.0	16.1	0.1	-2.0	.	.
